Assays:
Test in all cases: DAPPL (digital affinity profiling via proximity ligation, sequencing); 10 mM Tris-HCl pH 7.5, 50 mM NaCl, 1 mM DTT, 4% glycerol, room temperature, 30 min; GST-TFs on glutathione beads, 16-mer random dsDNA library, 0.1% formaldehyde crosslink after washing; high values mean tight binding
Details in all cases: protein: recombinant; tags: N-terminal GST; dsDNA, one strand shown
ETV1 = ETV1 (Homo sapiens, UniProt P50549 1-477)
Outline: (§1)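 Yeast served to express human transcription factors as GST fusions, which were then captured on glutathione beads and labelled with DNA barcodes. Pooled with a tag-only sample, they were incubated with 200 nmole of a 16-mer random double-stranded DNA library for 30 min at room temperature in Tris/NaCl/DTT/glycerol buffer, washed, crosslinked with 0.1% formaldehyde, ligated by proximity, amplified by PCR and sequenced. Dividing each hexamer's read frequency for a factor by its frequency for the tag-only sample gives the binding signal.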

ERF = molecular target: T1, ERF (Homo sapiens, UniProt P50548 1-548)
T1 sequence: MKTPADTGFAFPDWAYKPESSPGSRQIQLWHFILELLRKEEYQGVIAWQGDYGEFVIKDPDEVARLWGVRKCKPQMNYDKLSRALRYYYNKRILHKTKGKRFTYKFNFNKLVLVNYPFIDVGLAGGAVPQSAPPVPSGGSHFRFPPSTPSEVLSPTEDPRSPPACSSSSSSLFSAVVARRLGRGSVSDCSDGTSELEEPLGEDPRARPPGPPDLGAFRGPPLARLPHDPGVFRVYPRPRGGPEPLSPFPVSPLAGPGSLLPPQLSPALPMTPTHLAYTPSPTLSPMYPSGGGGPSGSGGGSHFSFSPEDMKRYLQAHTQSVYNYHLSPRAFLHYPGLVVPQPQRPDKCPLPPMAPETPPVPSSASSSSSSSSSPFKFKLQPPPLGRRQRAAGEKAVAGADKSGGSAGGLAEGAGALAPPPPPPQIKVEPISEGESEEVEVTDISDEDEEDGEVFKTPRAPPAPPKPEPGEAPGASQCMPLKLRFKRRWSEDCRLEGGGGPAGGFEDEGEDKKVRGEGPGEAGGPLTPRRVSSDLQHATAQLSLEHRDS
Outline: as §1

ETV3L = molecular target: T2, ETV3L (Homo sapiens, UniProt Q6ZN32 1-361)
T2 sequence: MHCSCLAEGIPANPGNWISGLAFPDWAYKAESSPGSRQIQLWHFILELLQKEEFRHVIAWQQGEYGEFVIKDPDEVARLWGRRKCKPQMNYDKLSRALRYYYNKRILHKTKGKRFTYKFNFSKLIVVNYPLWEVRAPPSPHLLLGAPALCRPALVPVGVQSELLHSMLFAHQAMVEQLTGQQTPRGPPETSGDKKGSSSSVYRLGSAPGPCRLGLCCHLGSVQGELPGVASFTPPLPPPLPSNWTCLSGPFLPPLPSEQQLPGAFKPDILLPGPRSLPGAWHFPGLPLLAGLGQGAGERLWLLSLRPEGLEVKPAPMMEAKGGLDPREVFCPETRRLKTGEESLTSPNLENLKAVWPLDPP
Outline: as §1

ETS2 = molecular target: T3, ETS2 (Homo sapiens, UniProt P15036 1-469)
T3 sequence: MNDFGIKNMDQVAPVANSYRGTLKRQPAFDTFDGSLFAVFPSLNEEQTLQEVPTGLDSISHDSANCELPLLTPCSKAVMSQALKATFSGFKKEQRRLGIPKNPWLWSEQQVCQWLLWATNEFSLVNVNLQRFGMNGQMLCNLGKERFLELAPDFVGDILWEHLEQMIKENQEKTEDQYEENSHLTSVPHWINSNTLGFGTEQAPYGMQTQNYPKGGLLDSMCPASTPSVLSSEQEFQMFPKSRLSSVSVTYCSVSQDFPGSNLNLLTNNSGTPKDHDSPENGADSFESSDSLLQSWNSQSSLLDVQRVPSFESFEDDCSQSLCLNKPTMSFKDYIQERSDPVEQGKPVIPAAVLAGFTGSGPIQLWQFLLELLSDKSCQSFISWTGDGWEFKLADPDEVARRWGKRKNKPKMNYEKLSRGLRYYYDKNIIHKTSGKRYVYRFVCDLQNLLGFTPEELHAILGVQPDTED
Outline: as §1

SPDEF = molecular target: T4, SPDEF (Homo sapiens, UniProt O95238 1-335)
T4 sequence: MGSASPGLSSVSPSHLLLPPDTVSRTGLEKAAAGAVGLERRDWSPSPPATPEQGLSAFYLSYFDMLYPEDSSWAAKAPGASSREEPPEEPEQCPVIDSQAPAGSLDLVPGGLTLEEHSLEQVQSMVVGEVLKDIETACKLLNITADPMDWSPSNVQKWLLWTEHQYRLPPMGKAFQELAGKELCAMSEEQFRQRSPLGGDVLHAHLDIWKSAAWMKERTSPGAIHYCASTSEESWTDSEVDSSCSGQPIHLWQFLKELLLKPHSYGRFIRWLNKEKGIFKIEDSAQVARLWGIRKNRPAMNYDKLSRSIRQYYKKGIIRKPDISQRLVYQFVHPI
Outline: as §1

ETV7 = molecular target: T5, ETV7 (Homo sapiens, UniProt Q9Y603 1-341)
T5 sequence: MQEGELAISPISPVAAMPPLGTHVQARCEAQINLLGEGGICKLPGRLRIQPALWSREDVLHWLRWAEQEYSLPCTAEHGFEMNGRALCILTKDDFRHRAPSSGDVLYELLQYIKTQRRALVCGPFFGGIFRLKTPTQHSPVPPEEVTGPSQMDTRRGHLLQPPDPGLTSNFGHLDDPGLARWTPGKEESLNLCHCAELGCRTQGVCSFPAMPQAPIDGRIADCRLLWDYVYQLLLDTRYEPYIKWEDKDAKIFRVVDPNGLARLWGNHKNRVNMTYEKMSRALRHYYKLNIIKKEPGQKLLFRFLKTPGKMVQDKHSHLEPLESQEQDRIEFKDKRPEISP
Outline: as §1

ELF5 = molecular target: T6, ELF5 (Homo sapiens, UniProt Q9UKW6-2 1-255)
T6 sequence: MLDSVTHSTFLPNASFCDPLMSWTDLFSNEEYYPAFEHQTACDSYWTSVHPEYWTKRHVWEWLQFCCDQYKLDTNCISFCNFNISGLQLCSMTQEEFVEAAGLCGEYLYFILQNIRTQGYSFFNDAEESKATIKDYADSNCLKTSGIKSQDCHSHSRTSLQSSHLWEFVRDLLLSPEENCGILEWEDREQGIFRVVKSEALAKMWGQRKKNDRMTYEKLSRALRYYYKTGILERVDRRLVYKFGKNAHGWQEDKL
Outline: as §1

ETV3 = molecular target: T7, ETV3 (Homo sapiens, UniProt P41162-2 1-143)
T7 sequence: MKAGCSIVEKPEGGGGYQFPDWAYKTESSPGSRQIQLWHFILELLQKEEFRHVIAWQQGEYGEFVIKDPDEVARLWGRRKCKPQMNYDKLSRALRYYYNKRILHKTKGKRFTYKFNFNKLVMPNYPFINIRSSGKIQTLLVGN
Outline: as §1

ETV6 = ETV6 (Homo sapiens, UniProt P41212 1-452)
Outline: as §1

Chain of ETV6 (P41212 whole entry): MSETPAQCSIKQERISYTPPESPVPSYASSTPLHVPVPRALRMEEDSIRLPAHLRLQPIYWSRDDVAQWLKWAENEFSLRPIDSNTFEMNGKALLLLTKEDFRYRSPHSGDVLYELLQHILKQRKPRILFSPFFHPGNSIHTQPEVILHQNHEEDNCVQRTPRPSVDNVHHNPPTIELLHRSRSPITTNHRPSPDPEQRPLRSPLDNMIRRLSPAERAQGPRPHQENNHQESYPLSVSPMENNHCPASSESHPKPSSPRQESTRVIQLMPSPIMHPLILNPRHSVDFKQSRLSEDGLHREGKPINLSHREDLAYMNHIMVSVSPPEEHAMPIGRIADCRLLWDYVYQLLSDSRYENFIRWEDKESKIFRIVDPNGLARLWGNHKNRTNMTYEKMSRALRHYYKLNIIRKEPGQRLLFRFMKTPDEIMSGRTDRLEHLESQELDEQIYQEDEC
Chain of ETV1 (P50549 whole entry, the tested form may be a part): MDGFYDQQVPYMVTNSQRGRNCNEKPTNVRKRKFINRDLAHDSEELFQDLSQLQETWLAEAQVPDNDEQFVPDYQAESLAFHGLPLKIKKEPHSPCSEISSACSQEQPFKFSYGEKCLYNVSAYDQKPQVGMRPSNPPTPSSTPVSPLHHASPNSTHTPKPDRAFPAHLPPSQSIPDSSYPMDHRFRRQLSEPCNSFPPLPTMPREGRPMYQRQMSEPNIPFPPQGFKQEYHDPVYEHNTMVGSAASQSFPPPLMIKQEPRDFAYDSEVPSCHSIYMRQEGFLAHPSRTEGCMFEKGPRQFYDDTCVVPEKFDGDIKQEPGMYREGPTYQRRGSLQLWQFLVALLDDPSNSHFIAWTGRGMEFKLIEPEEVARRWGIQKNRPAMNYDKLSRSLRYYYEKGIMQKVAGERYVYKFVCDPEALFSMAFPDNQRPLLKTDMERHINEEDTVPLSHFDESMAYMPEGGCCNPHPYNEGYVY

TGGAAT
binding signal (ETV1): 1.24 fold enrichment (6-mer frequency, TF over GST control)
binding signal (ERF): 1.22 fold enrichment (6-mer frequency, TF over GST control)
binding signal (ETV3L): 1.3 fold enrichment (6-mer frequency, TF over GST control)
binding signal (ETS2): 1.3 fold enrichment (6-mer frequency, TF over GST control)
binding signal (SPDEF): 1.28 fold enrichment (6-mer frequency, TF over GST control)
binding signal (ETV7): 1.27 fold enrichment (6-mer frequency, TF over GST control)
binding signal (ELF5): 1.18 fold enrichment (6-mer frequency, TF over GST control)
binding signal (ETV3): 1.24 fold enrichment (6-mer frequency, TF over GST control)
binding signal (ETV6): 1.15 fold enrichment (6-mer frequency, TF over GST control)

— paper PMC7862700, “An all-to-all approach to the identification of sequence-specific readers for epigenetic DNA modifications on cytosine”
